# Screening data (PubChem)
# HTT ATP protect – protects HTT-Q103 PC12 cells, measured by ATP. 230,000 tested, 0.14% active. Potency, µM (titrated, usually from 56.4 µM), inactives show cytoprotection (ATP increase), actives largely listed as activators. PC12 HTT-Q103 induced, cytoprotection, ATP luminescence, 40 h; also: potency is read from the fitted curve at half-maximal effect; % of control where 0% means no effect; nearly all actives have a fitted effect of over 45% in size
#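 PC12 cells with ecdysone-inducible HTT exon 1 Q103-GFP, induced with 100 nM tebufenozide and co-treated with library compounds in a dose series (1536-well, 1500 cells/well). Cytoprotection read as ATP content by ATPlite luminescence.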
# HPGD inh – inhibitors of human 15-hydroxyprostaglandin dehydrogenase (HPGD) | purified HPGD, NADH fluorescence kinetic, PGE2 substrate | Potency, µM, for the others: at the top dose activity change, negative = inhibition, actives largely listed as inhibitors | 150,000 tested, 4.3% active | AID 894; active = well fitted inhibition curve with a large enough effect, not every such curve was filed as active; inconclusive = small, poorly fitted or top-dose-only effect, or another doubt; inactive = no such curve, though single readings can be large or run the other way; also: potency is read from the fitted curve at half-maximal effect; % is scaled to controls: 0 for no effect and ±100 for the full control effect
# Target sequence (P15428 whole entry, looked up): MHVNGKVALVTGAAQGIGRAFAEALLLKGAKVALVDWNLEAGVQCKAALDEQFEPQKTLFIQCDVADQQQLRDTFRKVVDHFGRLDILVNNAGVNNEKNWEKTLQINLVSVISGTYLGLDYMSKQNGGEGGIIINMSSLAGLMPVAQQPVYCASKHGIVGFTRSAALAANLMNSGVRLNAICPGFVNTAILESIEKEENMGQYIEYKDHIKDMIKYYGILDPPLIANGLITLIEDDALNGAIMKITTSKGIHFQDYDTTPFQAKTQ
#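 NADH formation kinetics: reaction with 30 uM PGE2 and 1 mM NAD+ (final), 20 nM enzyme, Tris-HCl pH 8 with Tween 20, after 15 min compound preincubation at room temperature. Fluorescence change, last versus first of five reads.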
# JMJD2E inh – blocks human JMJD2E demethylase activity; JMJD2E catalytic domain, FDH-coupled NADH fluorescence (FDH is formaldehyde dehydrogenase); Potency, µM (top dose mostly 57.1 µM), for the others: at the top dose activity change, negative = inhibition, hits mostly inhibitors; 230,000 tested, 1.6% active; active = well fitted inhibition curve with a large enough effect, not every such curve was filed as active; inconclusive = small, poorly fitted or top-dose-only effect, or another doubt; inactive = no such curve, though single readings can be large or run the other way;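 also: potency is read from the fitted curve at half-maximal effect; 0% = wells with enzyme and -100% = buffer wells without enzyme; nearly all actives have a fitted effect of over 50% in size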
# Target sequence (B2RXH2 1-337 limits assumed): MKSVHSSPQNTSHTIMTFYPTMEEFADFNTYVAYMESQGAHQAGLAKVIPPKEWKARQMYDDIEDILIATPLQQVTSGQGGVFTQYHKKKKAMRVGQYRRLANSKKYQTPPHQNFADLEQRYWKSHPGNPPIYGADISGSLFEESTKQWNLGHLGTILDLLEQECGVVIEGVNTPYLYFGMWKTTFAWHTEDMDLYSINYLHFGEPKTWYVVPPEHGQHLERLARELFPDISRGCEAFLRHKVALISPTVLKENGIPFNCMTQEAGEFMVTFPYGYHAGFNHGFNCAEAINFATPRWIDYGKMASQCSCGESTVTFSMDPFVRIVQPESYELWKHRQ
# CBFb RUNX1 block – CBF-beta/RUNX1 interaction disruption; Q01196+Q13951; AlphaScreen CBFb-His/RUNX1-biotin binding, biochemical; Potency, µM (doses to about 59.8 µM), without a hit: at the highest dose activity, negative = inhibition, most hits filed as inhibitors; 230,000 tested, under 10 active; AID 1477; also: % of control where 0% means no effect
#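 Read-out: AlphaScreen. Format: His-CBF-beta with biotinylated RUNX1 (30 nM each) preincubated 20 min, compound 15 min, Ni-chelate plus streptavidin beads 90 min; room temperature throughout.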
# ALDH1A1 inh – blocks purified human ALDH1A1 activity; P00352; AID 1030; Purified ALDH1A1, NADH fluorescence, propionaldehyde substrate; Potency, µM (series often up to 75.3 µM), inactives show at the highest dose activity, negative = inhibition, hits mostly inhibitors; 220,000 tested, 7.3% active; active = well fitted inhibition curve with a large enough effect, not every such curve was filed as active; inconclusive = small, poorly fitted or top-dose-only effect, or another doubt; inactive = no such curve, though single readings can be large or run the other way;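 also: potency is read from the fitted curve at half-maximal effect; plate controls were no enzyme wells and a reference inhibitor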
# HttQ103 aggreg – mutant huntingtin aggregation inhibition; Potency, µM (titrated, usually from 46.1 µM), without a hit: at the top dose activity change, negative = inhibition, actives largely listed as inhibitors; AID 1688; 220,000 tested, 1.1% active; PC12 HttQ103-GFP aggregates, Acumen cytometry, 40 h; also: potency is read from the fitted curve at half-maximal effect; % is scaled to controls: 0 for no effect and ±100 for the full control effect; nearly all actives have a fitted effect of over 60% in size
#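 Read-out: GFP aggregate count by laser scanning cytometer (488 nm excitation, 500-530 nm emission, 1–25 µm objects >6 SD above background). Cells: PC12, inducible HTTex1-Q103-GFP, 100 nM tebufenozide; compounds titrated.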
# Numbers without * were called inactive; ? = inconclusive; nt = no result shown; [ ] = remark or other dose. In the library only some 9.8% were active in any assay of this set; here they are far more common. Unless noted, calls follow the shape of the dose curve; as a rule, active = well fitted curve in the direction sought with a large enough effect; inconclusive = small, poorly fitted or top-dose-only effect, or another doubt; inactive = no such curve, though single readings can be large; an effect the other way counts as inactive or inconclusive.
SMILES,HTT ATP protect,HPGD inh,JMJD2E inh,CBFb RUNX1 block,ALDH1A1 inh,HttQ103 aggreg
Cn1c(=O)c2c(ncn2CC(=O)N2CCN(C(=O)c3ccco3)CC2)n(C)c1=O,-6%[10 µM],nt,6%,6%,?,24%
O=c1[nH]c2ccc(N/C(=N/S(=O)(=O)c3ccccc3)c3ccccc3)cc2[nH]1,1%[10 µM],-8%,-19%,3%,?,12%
CCC1COC(c2cccn2Cc2ccccc2Cl)=N1 (stereo unspecified),-9%,nt,1%,1%,-9%,31%
Cc1nc(-c2ccc(S(=O)(=O)Nc3cc(S(=O)(=O)N(C)C)ccc3C)s2)cs1,15%[10 µM],nt,2%,7%,-8%,-4%[9.22 µM]
CC(=O)/C(=N/Nc1ccccc1[N+](=O)[O-])N1CCCc2ccccc21,nt,nt,-1%,nt,nt,11µM*
COc1ccccc1N1CCN(C(=O)c2ccc(CSc3ccccc3)cc2)CC1,nt,-16%,-5%,-1%,-6%,22µM*
CCN1C(=O)S/C(=C\c2ccc(N3CCOCC3)cc2C)C1=O,1%,nt,4%,-1%,-15%,26%
CCC(=O)OC1C(N(C)C)CC(C)O[C@H]1O[C@H]1[C@H](C)[C@@H](O[C@H]2CC(OC)[C@@H](O)C(C)O2)[C@H](C)C(=O)O[C@@H](CC)[C@](C)(O)[C@@H](O)[C@H](C)C(=O)[C@@H](C)C[C@]1(C)O (stereo partly specified),0%,nt,nt,nt,nt,5%
COc1cc(OC)c(N(C)S(=O)(=O)c2cccc(C(=O)Nc3nnc(C4CC4)s3)c2)cc1Cl,-6%[10 µM],nt,?,6%,nt,-5%[9.22 µM]
Cc1ccc(-c2nnc(SCC(=O)N3CCOCC3)nc2-c2ccc(C)cc2)cc1,-35%,18µM*,-12%,-6%,?,-2%
CC(=O)Nc1ccc(NC(=O)COc2ccc([N+](=O)[O-])cc2)cc1,0%,nt,19%,-2%,11µM*,-3%
O=C(CSc1ccc(Br)cc1)N1CCN(C(=O)c2ccco2)CC1,-42%,nt,5%,6%,-6%,-2%
O=S(=O)(c1ccccc1)N1CCC[C@@]2(CCN(Cc3cc(C(F)(F)F)cc(C(F)(F)F)c3)C2)C1,2%,-8%,nt,nt,-12%,nt
COc1cc2ncnc(NCc3ccccc3)c2cc1OC,8%[10 µM],?,?,2%,-14%,?
COCCn1c(SCC(=O)c2c(-c3ccccc3)n(C)c3ccccc23)nnc1-c1ccncc1,8%[10 µM],-9%,6%,2%,20µM*,15%
O=c1c(O)c(-c2ccc(O)c(O)c2)oc2ccccc12,17%[1.9 µM],-16%,10µM*,2%[21.7 µM],-15%,nt
C/C(=N\O)C(C)(C)Nc1ccc(Cl)cc1,6%[10 µM],nt,1%,7%,nt,9%[9.22 µM]
Cc1cc(C)c(S(=O)(=O)NCC23C=CC(O2)C2C(=O)N(c4ccccc4)C(=O)C23)c(C)c1 (stereo unspecified),-27%,35µM*,11%,1%,2.5µM*,-6%
O=C(CNC1CCCCCC1)c1cccs1,-4%[10 µM],?,-5%,9%,6µM*,-6%
Cc1ccc(C2CC(=O)NC(SCc3ccccc3)=C2C#N)o1 (stereo unspecified),-124%,22µM*,6%,21%,-103%,-1%
COc1ccc(CC(=O)Nc2ccc(C(=O)Nc3ccccc3C(=O)O)cc2)cc1OC,?,-16%,2%,-2%,28µM*,-5%
O=C(c1cc(-c2cccs2)on1)N1CCOCC1,-7%,-23%,-4%,2%,-3%,4%
Cc1ccc(C(=O)OCn2nnc3ccccc3c2=O)cc1[N+](=O)[O-],-33%,nt,-7%,0%,?,-13%
O=C(Cc1cn2ccsc2n1)Nc1nc2c(s1)CN(Cc1ccccc1)CC2,6%[0.074 µM],-9%,?,?,10µM*,-6%
COc1cc(C(=O)O[C@@H]2CC3CC[C@]2(C)C3(C)C)ccc1O,nt,nt,nt,5%,nt,nt
SMILES,HTT ATP protect,HPGD inh,JMJD2E inh,CBFb RUNX1 block,ALDH1A1 inh,HttQ103 aggreg
CCn1cc(C2=NOC(C(=O)Nc3c(C)nn(Cc4ccc(F)cc4)c3C)C2)c(C)n1 (stereo unspecified),-3%,-6%,7%,8%,0%,-28%
Cc1ccccc1-c1n[nH]c(=S)n1Cc1ccccc1,-9%,nt,8%,13%,-1%,23%
O=C(Nc1ccc(-c2noc(CCc3ccccc3)n2)cc1)c1ccco1,-39%[10 µM],25µM*,-2%,8%,?,-34%
CCN(CC)C(=O)C1CCCN(Cc2ccccc2F)C1 (stereo unspecified),-2%,-8%,-18%,-1%,-10%,6%
CCCCOC(=O)C1=C(C)NC2(O)c3ccccc3C(=O)C12O (stereo unspecified),19%,-9%,-20%,9%,8.9µM*,-9%
O=[N+]([O-])/C(C(Cl)=C(Cl)Cl)=C(/Sc1ccccc1)N1CCCCC1,6%[10 µM],nt,?,8%,18µM*,8%[9.22 µM]
CCC1(C)Cc2c(C#N)c(N)n(-c3ccccc3)c(=S)c2CO1 (stereo unspecified),12%[10 µM],nt,-5%,-1%,4%,-4%[9.22 µM]
Cc1ccc2c(c1)C(=O)C(=O)N2CC(=O)OC(C)C,-6%,1%,-1%,2%,0.079µM*,6%
Cc1ccc(/C=[N+](\[O-])c2ccc(N(C)C)cc2)c2nsnc12,-162%,nt,14µM*,?,1.1µM*,11µM*
CCN(CC)C(=O)CSc1nnc(COc2ccccc2)n1CC,3%,-4%,9%,0%,-9%,33%
Cc1cccc(OCc2n[nH]c(=S)n2C2CCCCC2)c1,9%[10 µM],10µM*,-15%,18%,?,-4%
COc1ccc(NS(=O)(=O)c2cccc(Cl)c2Cl)cc1S(=O)(=O)N1CCCCC1,2%[10 µM],-3%,0%,-6%,0.35µM*,-24%
C/C(CC(=O)Nc1cccc2c1CCCC2)=N\NC(=O)COc1ccccc1,5%[10 µM],-15%,2%,1%,9.5µM*,-2%
CC(C(=O)NCCC1=CCCCC1)N1C(=O)c2ccccc2C1=O (stereo unspecified),-61%[10 µM],-15%,2%,1%,-15%,5.6µM*
O=C(Nc1cccc(C(F)(F)F)c1)c1ccc2nc(-c3ccco3)c(-c3ccco3)nc2c1,-25%,?,14µM*,?,0.4µM*,3%
O=C(Nc1ccc(C(=O)N2CCCCC2)cc1)C1CCCCC1,-1%,2µM*,-4%,1%,?,-2%
c1ccc2sc(Cc3nnc4n3CCCCC4)nc2c1,0%,-21%,-2%,4%,11%,-11%
Cc1cc(C)nc(SCC(=O)c2cc3ccccc3oc2=O)n1,9%,18µM*,16%,1%,14µM*,10%
COc1ccccc1-n1c(SCC(N)=O)nc2c(c1=O)SCC2,-2%,-10%,4%,7%,?,5%
Cc1nnsc1C(=O)N1CCN(c2cc(C(F)(F)F)ccn2)CC1,8%[10 µM],nt,-15%,2%,4%,-4%[9.22 µM]
ClC(Cl)(c1nnnn1-c1ccccc1)c1nnnn1-c1ccccc1,17%[10 µM],3.2µM*,-5%,-4%,1.1µM*,?
Cc1ccccc1S(=O)(=O)c1c(C)cc(C)n(C)c1=O,-12%[10 µM],nt,?,3%,0%,0%
O=C(c1ccco1)N1CCC[C@@]2(CCN(Cc3ccccc3)C2)C1,-63%,-6%,nt,nt,-12%,nt
